# In the library only some 7.3% were active in any assay of this set; here they are far more common.
# SMN2 splice enh: qHTS Assay for Enhancers of SMN2 Splice Variant Expression; HEK293 SMN2-luciferase splicing reporter, luminescence, 30-36 h; 210,000 tested, 2.8% active; Potency, µM (series often up to 46.1 µM), hits mostly activators; note: nearly all actives have a fitted effect of over 55% in size
#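 HEK293 cells carry an SMN2 minigene-luciferase reporter in which exon 7 inclusion puts luciferase in frame. Cells were seeded at 2000 cells/well, attached for 10-12 hours, then exposed to compounds for 30-36 hours at 37C before ONE-Glo luminescence.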
# ELG1 genotox: qHTS screen for small molecules that induce genotoxicity in human embryonic kidney (HEK293T) cells expressing luciferase-tagged ELG1; 330,000 tested, 1.3% active; HEK293T ELG1-luciferase reporter, luminescence, 16 h; Potency, µM (doses to about 46 µM), hits mostly activators; note: nearly all actives have a fitted effect of over 60% in size
#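 DMSO vehicle served as control against compound-treated ELG1-luciferase HEK293T cells; exposure lasted 16 hr at 37 °C and 5% CO2, followed by ONE-Glo luminescence detection after 30 min.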
# FLuc counter: qHTS profiling assay for firefly luciferase inhibitor/activator using purifed enzyme and Km concentrations of substrates (counterscreen for miR-21 project). Luciferin 4-monooxygenase (Photinus pyralis), P08659. purified FLuc, Km substrates, luminescence inhibition. Potency, µM (series often up to 57.5 µM), hits mostly inhibitors. 360,000 tested, 6.9% active. AID 588342, 2011; note: nearly all actives have a fitted effect of over 55% in size
# Target sequence (P08659 whole entry, looked up): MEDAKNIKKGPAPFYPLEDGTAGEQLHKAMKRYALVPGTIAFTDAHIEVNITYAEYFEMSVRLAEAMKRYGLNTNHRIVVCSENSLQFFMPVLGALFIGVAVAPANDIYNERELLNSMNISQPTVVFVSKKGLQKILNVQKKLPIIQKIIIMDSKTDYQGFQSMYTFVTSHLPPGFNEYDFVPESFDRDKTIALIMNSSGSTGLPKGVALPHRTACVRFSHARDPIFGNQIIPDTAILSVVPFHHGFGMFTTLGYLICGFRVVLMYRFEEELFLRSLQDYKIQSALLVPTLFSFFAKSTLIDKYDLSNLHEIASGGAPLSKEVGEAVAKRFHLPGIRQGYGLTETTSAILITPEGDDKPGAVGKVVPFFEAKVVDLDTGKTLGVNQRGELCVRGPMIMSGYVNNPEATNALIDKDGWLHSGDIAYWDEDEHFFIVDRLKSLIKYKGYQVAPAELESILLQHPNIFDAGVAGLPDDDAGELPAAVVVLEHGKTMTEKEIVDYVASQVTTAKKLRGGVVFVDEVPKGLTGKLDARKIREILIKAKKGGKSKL
#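 Purified P. pyralis luciferase, 10 nM final, with Km-level 10 uM D-luciferin and 10 uM ATP in 50 mM Tris acetate pH 7.5, 10 mM Mg acetate, 0.01% Tween-20, 0.05% BSA; 6-point qHTS titration about 60 µM downward; luminescence read.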
# Luc counter: Counterscreen for Luciferase (Kinase-Glo TM) Inhibition; Luciferin 4-monooxygenase (Photuris pensylvanica), Q27757; Kinase-Glo luciferase, ATP luminescence, 8 min; Potency, µM (series often up to 38.3 µM), usual class: inhibitors; 200,000 tested, 0.28% active; AID 1379, 2008; note: nearly all actives have a fitted effect of over 60% in size
#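 Substrate mix (final 50 mM imidazole pH 7.2, 50 mM KCl, 7 mM MgCl2, 10 uM ATP, 0.01% Tween 20, 0.05% BSA) plus pin-tool compound, then Kinase-Glo detection mix; 8 min ambient, luminescence read.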
# Rab9 promoter act: qHTS Assay for Rab9 Promoter Activators. Huh7 Rab9 promoter-luciferase reporter, luminescence, 24 h. Potency, µM (titrated, usually from 9.22 µM), usual class: activators. 320,000 tested, 2.8% active; note: nearly all actives have a fitted effect of over 60% in size
#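 Luminescence read-out: Huh7 cells stably expressing Rab9-luciferase, treated 24 h with compound at 37 °C, then lysed with luciferase reagent for 10 min at ambient before reading.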
# NPC1 promoter act: qHTS Assay for NPC1 Promoter Activators; 320,000 tested, 2.4% active; AID 485313, 2010; Potency, µM (top dose mostly 9.22 µM), most hits filed as activators; Huh7 NPC1 promoter luciferase reporter, 24 h; note: nearly all actives have a fitted effect of over 60% in size
#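 Quantitative HTS used a cell-based reporter: Huh7 cells stably bearing the NPC1 promoter upstream of luciferase were treated with compounds for 24 h, and promoter activation was read as luminescence.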
# A number is an active result; . = inactive; ? = inconclusive; / = no result given; [ ] = dose if it differs, or a comment. Calls come from the whole dose curve; as a rule, active = well fitted curve in the direction sought with a large enough effect; inconclusive = small, poorly fitted or top-dose-only effect, or another doubt; inactive = no such curve, though single readings can be large; an effect the other way counts as inactive or inconclusive.
SMILES,SMN2 splice enh,ELG1 genotox,FLuc counter,Luc counter,Rab9 promoter act,NPC1 promoter act
CC1CCC(NC(=O)c2ccc3c(c2)N(Cc2ccccc2F)C(=O)c2ccccc2S3)CC1 (centres undefined),/,/,.,/,/,/
O=C(c1ccc(Cl)c([N+](=O)[O-])c1)N1CCCc2ccccc21,/,.,19µM,/,.,.
CCCn1nnc(NC(=O)c2ccc(Br)cc2)n1,14.1µM,9.2µM,?,.,3.98µM,?
Cc1ccc(Cl)c(N/C=C/C(=O)c2ccccc2)c1,/,9.2µM,1.1µM,/,?,?
C/C(=N\Nc1cc(-c2ccccc2)nc(-c2ccccc2)n1)c1ccc(O)c(C)c1,/,.,.,.,.,.
COC(=O)c1sc(NC(=O)c2ccco2)nc1C,.,.,?,?,.,.
CCOc1ccc(Cl)cc1C1CC(=O)Nc2cc(OC)c(OC)c(OC)c21 (centres undefined),.,/,.,/,/,/
O=C(O)c1ccccc1-c1ccccc1C(=O)Nc1ccc(F)cc1,/,.,.,/,.,.
COC(=O)[C@H]1O[C@@H](c2cc(OC)c(C)c(OC)c2OCc2ccccc2)[C@H](C)[C@@H]2O[C@]12C,.,/,/,.,/,/
Cn1cc(C(=O)NC2CCCCC2)c(=O)c2cc(S(=O)(=O)N3CCCC3)ccc21,11µM,.,.,.,.,.
CCn1c(C)nc2cc(C(=O)NNC(=S)Nc3ccc(Cl)cc3)ccc21,/,.,?,/,.,.
C/C(=C\C(=O)Nc1nccs1)c1ccccc1,?,/,9.5µM,.,/,/
Cc1ccc(-n2cnc3sc(C)c(C)c3c2=O)cc1,13µM,?,?,.,2.5µM,?
CC1(C)Cc2nc3sc(C(N)=O)c(N)c3cc2CO1,/,.,?,/,?,.
CN(C)c1cccc(C(=O)N/N=C/c2ccsc2)c1,11µM,?,3µM,.,3.5µM,3.2µM
S=C(Nc1ccccc1Cl)Nc1ccc(Cl)cc1Cl,.,.,.,.,.,.
CCOc1ccc(C(=O)Nc2nnn(CC)n2)cc1,/,10.3µM,12µM,/,3.98µM,3.98µM
COc1ccc(N(C(=O)c2ccc(OC)c(OC)c2)S(=O)(=O)c2ccc(Cl)cc2)cc1,.,/,.,/,/,/
O=C(Nc1nc(-c2cccs2)cs1)c1ccco1,13µM,10µM,8.5µM,.,3.2µM,4µM
CSc1ccc(CNc2ccc(Cl)cc2)cc1,.,.,15.1µM,.,?,.
O=C(CN1C(=O)CCc2cc(Br)ccc21)Nc1ccc(OC(F)(F)F)cc1,/,/,.,/,/,/
Cc1ccc(NC(=O)Nc2nnc(N3CCCC3)s2)cc1C,/,/,.,/,/,/
Cc1ccn2c(Nc3ccc4c(c3)OCO4)c(-c3ccc(C)o3)nc2c1,.,/,23.9µM,/,/,/
C#CCNC(=O)C1=C[C@H](C2CCCCC2)C[C@H](OCc2ccc(CO)cc2)O1,/,.,.,/,.,.
C(=N\Nc1nc(-c2cccnc2)nc2ccccc12)/c1ccccc1,/,.,1.3µM,/,.,.
SMILES,SMN2 splice enh,ELG1 genotox,FLuc counter,Luc counter,Rab9 promoter act,NPC1 promoter act
COC(=O)c1ccc(NC(=O)c2ccc(NC(=O)c3ccco3)cc2)cc1,/,.,.,/,.,.
Cc1ccccc1CNC(=O)Nc1cccs1,.,.,21µM,.,.,.
COc1ccc(Cn2c(SCc3ccc(C(=O)NCc4ccc(C)cc4)cc3)nc3cccnc32)cc1,.,/,?,/,/,/
O=C(Nc1nccs1)c1ccc(CSc2ccccc2)o1,/,.,5.4µM,/,2µM,3.2µM
Cc1cc(C)cc(NC(=O)CSc2ccc(-c3ccccn3)nn2)c1,/,?,?,/,.,.
Cc1cccc(C(=O)NNC2=CC(=O)CC(C)(C)C2)c1O,/,?,11µM,/,?,.
COc1ccc(-c2ccc3c(N)c(C(=O)NCc4ccc(Cl)cc4)sc3n2)cc1,11.2µM,/,.,/,/,/
CC(=O)c1cccc(N=C2NC(=O)CS2)c1,.,.,.,.,.,.
CCOC(=O)c1oc2ccc(S(=O)(=O)n3nc(-c4ccc(Br)cc4)cc3N)cc2c1C,.,/,.,/,/,/
CC(=O)c1cccc(NC(=O)c2ccc3c(c2)CCN3S(=O)(=O)c2ccccc2)c1,.,.,.,/,.,.
Nc1nc(SCC(=O)NCCOCCO)nc2sc3c(c12)CCCC3,/,.,26.9µM,.,.,.
Cc1cc(NC(=O)COc2ccccc2)ccc1Cl,/,?,27µM,/,.,?
O=c1c2ccccc2nc2sc(Nc3ccc(F)cc3)nn12,/,10µM,?,/,?,2µM
COC(=O)c1ccc2nc(NC(=O)CCS(=O)(=O)c3ccccc3)sc2c1,/,.,.,/,.,.
Cc1ccc(C)c(Cn2c(C3CC(=O)N(c4ccccc4C)C3)nc3ccccc32)c1 (centres undefined),/,/,.,/,/,/
CC(C)=CC(=O)Nc1ccc(Br)cc1,13µM,3.7µM,4.8µM,.,1.4µM,2.5µM
CNc1c([N+](=O)[O-])cnn1-c1ccc(Cl)cc1Cl,.,.,.,.,.,.
CC1=[N+](C)N(c2ccccc2)C(=O)C1N=C/C=C/c1ccccc1 (centres undefined),/,.,15µM,/,.,.
COc1ccc(/C=N/Nc2nc(C)nc(N)n2)cc1,/,.,16.9µM,/,.,.
C=CCOc1ccc(C(=O)NC2CCCCC2)cc1,/,?,12µM,.,?,?
COc1ccccc1NC(=S)N/N=C/c1ccc(O)cc1,11µM,?,?,.,?,?
Cc1ccccc1Nc1ncnc2c1cnn2-c1ccccc1,11.2µM,8.2µM,16.9µM,.,?,?
Cc1nc2cc3ccccc3cc2c(=O)[nH]1,?,?,13.5µM,.,?,?
COc1cc(SC)ccc1C(=O)Nc1c(Cl)cncc1Cl,.,.,.,.,.,.
CC1CCN(C(=O)CN2CCSc3ccccc32)CC1,/,/,.,/,/,/
CCCCN(CCCC)C(=O)c1c[nH]c2ccc(S(=O)(=O)Nc3cccc(Cl)c3C)cc2c1=O,/,/,?,/,.,.
COc1cc([N+](=O)[O-])ccc1NC(=O)COC(=O)C=C(C)C,.,.,.,.,.,.
O=C(COC(=O)c1ccc(Cl)s1)c1cc2ccccc2o1,.,.,23.9µM,.,.,.
